In PubChem BioAssay (EPA / NIEHS) one finds outcome and AC50 data, which are given here for seven compounds.

In experiment [1] the test system is guinea pig Atrionatriuretic Peptide Receptor A (ANPA), gene 100135578. Nature of the experiment: NVS_GPCR_gANPA: NovaScreen (NVS) G Protein-Coupled Receptor Assay for guinea pig Atrionatriuretic Peptide Receptor A (ANPA) (AID 2283291). The procedure, abridged: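 Radioligand binding to guinea pig cerebellar membranes was measured after 1 h by filter-based scintillation counting. Chemicals were tested in duplicate at 25 uM, with hits run in concentration-response to a maximum of 50 uM. Binding loss was fitted against DMSO.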

In experiment [2] the test system is rat Adrenergic, Alpha 1B Receptor (Adra1B), gene 24173. In words: NVS_GPCR_rAdra1B: NovaScreen (NVS) G Protein-Coupled Receptor Assay for rat Adrenergic, Alpha 1B Receptor (Adra1B) (AID 2283297). The method, then:
NVS_GPCR_rAdra1B is a biochemical, single-readout assay that uses extracted gene-proteins from Rat liver membranes in a tissue-based cell-free assay. Measurements were taken 1 hour after chemical dosing in a 48-well plate.NVS_GPCR_rAdra1B is one of one assay component(s) measured or calculated from the NVS_GPCR_rAdra1B assay. It is designed to make measurements of radioligand binding, a form of binding reporter, as detected with scintillation counting signals by Filter-based radiodetection technology.Data from the assay component NVS_GPCR_rAdra1B was analyzed into 1 assay endpoint. This assay endpoint, NVS_GPCR_rAdra1B, was analyzed in the positive analysis fitting direction relative to DMSO as the negative control and baseline of activity. Using a type of binding reporter, loss-of-signal activity can be used to understand changes in the binding as they relate to the gene Adra1b. Furthermore, this assay endpoint can be referred to as a primary readout, because the performed assay has only produced 1 assay endpoint. To generalize the intended target to other relatable targets, this assay endpoint is annotated to the gpcr intended target family, where the subfamily is rhodopsin-like receptor. […]

For experiment [3], the target named is rat Serotonin, 5-Hydroxytryptamine Receptor (5HT), Non-Selective Binding, Htr1a (gene 24473) (UniProt P19327). In words: NVS_GPCR_r5HT_NonSelective: NovaScreen (NVS) G Protein-Coupled Receptor Assay for rat Serotonin, 5-Hydroxytryptamine Receptor (5HT), Non-Selective Binding (AID 2283295). The procedure, abridged: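 Radioligand displacement on rat cortical membranes, 1 h incubation, filter-based scintillation counting. Primary duplicates at 25 uM, actives retested in concentration series; loss of signal fitted against DMSO as baseline.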
Sequence of rat Serotonin, 5-Hydroxytryptamine Receptor (5HT), Non-Selective Binding, Htr1a (gene 24473) (P19327 whole entry, looked up): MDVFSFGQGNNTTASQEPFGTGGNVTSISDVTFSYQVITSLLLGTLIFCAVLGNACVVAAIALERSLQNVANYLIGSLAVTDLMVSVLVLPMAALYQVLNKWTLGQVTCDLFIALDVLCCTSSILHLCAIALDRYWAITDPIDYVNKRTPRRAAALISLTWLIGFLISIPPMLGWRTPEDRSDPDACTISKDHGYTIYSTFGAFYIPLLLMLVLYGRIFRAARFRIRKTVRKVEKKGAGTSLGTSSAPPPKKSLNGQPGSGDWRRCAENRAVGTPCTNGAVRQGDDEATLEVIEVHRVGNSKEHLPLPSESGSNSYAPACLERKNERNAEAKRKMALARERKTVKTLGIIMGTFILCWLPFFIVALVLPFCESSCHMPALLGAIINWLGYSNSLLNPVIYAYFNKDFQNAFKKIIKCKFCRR

In experiment [4] the target is rat Adrenergic, Alpha 1A Receptor (Adra1A), Adra1a (gene 29412) (UniProt P43140). In words: NVS_GPCR_rAdra1A: NovaScreen (NVS) G Protein-Coupled Receptor Assay for rat Adrenergic, Alpha 1A Receptor (Adra1A) (AID 2283296). The procedure, abridged:
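Rat cortical membranes pretreated with chlorethyl clonidine; competitive radioligand displacement, 1 h. Filter-based scintillation counting. Primary screen in duplicate at 25 uM, actives followed in concentration series.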

Experiment [5] addresses rat Adrenergic Receptor, Beta (Adrb), Non-selective Binding, Adrb1 (gene 24925) (UniProt P18090). In words: NVS_GPCR_rAdrb_NonSelective: NovaScreen (NVS) G Protein-Coupled Receptor Assay for rat Adrenergic Receptor, Beta (Adrb), Non-selective Binding (AID 2283298). The procedure, abridged: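 Non-selective beta-adrenergic radioligand binding in rat cortical membranes, 1 h incubation, filter-based scintillation read-out. Primary screen 25 uM in duplicate; hits retested in concentration-response up to 50 uM, DMSO baseline.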

Experiment [6] has as its target rat Adrenergic Receptor, Alpha 2 (Adra2), Non-selective Binding, Adra2a (gene 25083) (UniProt P22909). Nature of the experiment: NVS_GPCR_rAdra2_NonSelective: NovaScreen (NVS) G Protein-Coupled Receptor Assay for rat Adrenergic Receptor, Alpha 2 (Adra2), Non-selective Binding (AID 2283299). The procedure, abridged:
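Rat cortical membranes, radioligand competitive displacement read by filter-based scintillation counting 1.25 hours after dosing. Primary screen in duplicate at 25 uM; actives followed up in concentration series.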

Inconclusive results are not listed. The source made the active and inactive calls. Rule for the calls: active = hit-call score of the fitted dose curve at least 0.9, where 1 is the maximum; inconclusive = response in the unintended direction; inactive = score below 0.9.

Sequence of rat Adrenergic Receptor, Beta (Adrb), Non-selective Binding, Adrb1 (gene 24925) (P18090 whole entry, looked up): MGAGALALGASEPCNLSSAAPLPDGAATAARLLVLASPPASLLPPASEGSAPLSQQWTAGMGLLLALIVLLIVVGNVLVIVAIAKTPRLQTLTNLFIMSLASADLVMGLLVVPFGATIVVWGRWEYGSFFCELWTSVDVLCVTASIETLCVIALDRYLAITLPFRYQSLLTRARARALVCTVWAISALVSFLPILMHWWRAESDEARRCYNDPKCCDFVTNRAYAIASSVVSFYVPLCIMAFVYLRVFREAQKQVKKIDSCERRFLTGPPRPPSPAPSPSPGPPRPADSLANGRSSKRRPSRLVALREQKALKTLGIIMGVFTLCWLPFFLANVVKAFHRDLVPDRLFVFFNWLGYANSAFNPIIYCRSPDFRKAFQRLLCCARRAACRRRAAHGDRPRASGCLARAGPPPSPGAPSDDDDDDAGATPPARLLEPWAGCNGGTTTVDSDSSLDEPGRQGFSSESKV
Sequence of rat Adrenergic Receptor, Alpha 2 (Adra2), Non-selective Binding, Adra2a (gene 25083) (P22909 whole entry, looked up): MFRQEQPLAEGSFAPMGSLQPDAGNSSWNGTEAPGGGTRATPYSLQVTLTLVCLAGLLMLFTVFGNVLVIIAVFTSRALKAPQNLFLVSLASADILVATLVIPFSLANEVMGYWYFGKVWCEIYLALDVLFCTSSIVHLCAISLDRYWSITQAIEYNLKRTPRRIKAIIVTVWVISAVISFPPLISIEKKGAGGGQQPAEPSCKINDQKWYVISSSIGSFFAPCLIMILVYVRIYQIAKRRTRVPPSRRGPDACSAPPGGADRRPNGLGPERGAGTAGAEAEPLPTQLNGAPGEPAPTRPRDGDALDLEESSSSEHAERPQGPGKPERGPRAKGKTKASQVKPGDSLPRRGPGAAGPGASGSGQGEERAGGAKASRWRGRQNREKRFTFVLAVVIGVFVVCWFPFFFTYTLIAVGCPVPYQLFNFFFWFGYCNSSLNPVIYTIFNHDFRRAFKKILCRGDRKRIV
Sequence of rat Adrenergic, Alpha 1A Receptor (Adra1A), Adra1a (gene 29412) (P43140 whole entry, looked up): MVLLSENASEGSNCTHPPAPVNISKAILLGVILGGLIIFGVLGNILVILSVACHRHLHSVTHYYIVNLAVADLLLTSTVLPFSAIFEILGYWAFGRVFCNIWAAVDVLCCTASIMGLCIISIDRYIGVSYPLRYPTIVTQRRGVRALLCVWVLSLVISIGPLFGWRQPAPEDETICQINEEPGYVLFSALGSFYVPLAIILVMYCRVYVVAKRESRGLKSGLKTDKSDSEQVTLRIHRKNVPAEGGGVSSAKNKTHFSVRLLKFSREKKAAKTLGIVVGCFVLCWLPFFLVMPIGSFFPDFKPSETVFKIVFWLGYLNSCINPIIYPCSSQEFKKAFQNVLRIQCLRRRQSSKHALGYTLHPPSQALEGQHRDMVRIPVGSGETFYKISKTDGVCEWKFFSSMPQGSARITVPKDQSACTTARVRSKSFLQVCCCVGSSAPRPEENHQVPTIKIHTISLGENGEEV

Regarding `O=S(=O)(O)C(F)(F)C(F)(F)C(F)(F)C(F)(F)C(F)(F)C(F)(F)C(F)(F)C(F)(F)F`, the call in experiment [1] and in experiment [2] was inactive.
As usually defined, the AC50 is the concentration at which the activity in the assay is half-maximal. As for `CC[C@H](C)[C@H]1O[C@]2(C=C[C@@H]1C)C[C@@H]1C[C@@H](C/C=C(\C)[C@@H](O[C@H]3C[C@H](OC)[C@@H](O[C@H]4C[C@H](OC)[C@@H](O)[C@H](C)O4)[C@H](C)O3)[C@@H](C)/C=C/C=C3\CO[C@@H]4[C@H](O)C(C)=C[C@@H](C(=O)O1)[C@]34O)O2` (tested in a mixture with another compound), the AC50 in experiment [3] was 16.4 µM (active).
As for `O=C(Nc1ccccc1)Nc1cnns1`, the result in experiment [4] was inactive.
With `CC(C)(C)C(O)C(Oc1ccc(Cl)cc1)n1cncn1` (stereo not drawn), the outcome in experiment [2] was inactive.
As to `Oc1ccc(Cl)cc1Cc1ccccc1`, the outcome in experiment [5] was inactive.
On the same count and under the same terms, under `C#CCN1C(=O)COc2cc(F)c(N3C(=O)C4=C(CCCC4)C3=O)cc21` stands “inactive”.
As for `CCCN(CCOc1c(Cl)cc(Cl)cc1Cl)C(=O)n1ccnc1`, in experiment [6], the AC50 is 1.85 µM (active).
